Reference: PubChem BioAssay

target: Calmodulin-1 (Homo sapiens) (UniProt P0DP23); experiment: small molecules binding Ca-loaded calmodulin-1 – biochemical, small-molecule microarray, Cy5-labelled CALM1, plus calcium, artefact control for SMM control-protein annotation, profiling panel (AID 1112); settings: Cy5-CALM1 binding fluorescence, higher = more signal;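 further: score merges spot fluorescence with signal to noise from triplicate slides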

| Structure (SMILES) | composite z-score |
| --- | --- |
| CCN(CC)c1ccc(N2CC=CC34O[C@@H]5C=CCOC(=O)[C@@H]5[C@H]3C(=O)N(CCO)[C@@H]4C2=O)cc1 (stereo partly specified) | 0.266 |
| CCOC(=O)C1=CC[C@@H](c2ccccc2)N(S(=O)(=O)C[Si](C)(C)C)[C@H]1c1ccccc1 | 0.391 |
| CN(C)CCCC[C@@H]1NC(=O)[C@@H]2C[C@H](C(=O)NCc3ccc(F)cc3)[C@H](c3ccc(O)cc3)N2C1=O | 0.235 |
| C=CCOC(=O)[C@H]1[C@@H]2C(=O)O[C@@H](c3ccccc3)[C@@H](c3ccccc3)N2[C@@H](c2ccc(OCCOC(=O)[C@@H]3C[C@@H]4C(=O)N[C@@H](CC(C)C)C(=O)N4[C@@H]3c3ccc(O)cc3)cc2)[C@]12C(=O)Nc1ccc(I)cc12 | 0.303 |
| COCCCNC(=O)[C@@H]1c2ccccc2C(=O)N(C2CCCCC2)[C@H]1c1ccc(CO)cc1 | 0.716 |
| CN(C)CCCC[C@@H]1NC(=O)[C@H]2C[C@@H](C(=O)NCc3ccc(F)cc3)[C@@H](c3ccc(O)cc3)N2C1=O | 0.354 |
| COc1ccc(C#Cc2ccc3c(c2)[C@]2(C(=O)N3)[C@H](C(=O)Nc3nc4ccccc4s3)[C@H]3C(=O)O[C@H](c4ccccc4)[C@H](c4ccccc4)N3[C@@H]2c2ccc(OCCO)cc2)cc1 | 0.915 |
| C=CCC(OC(C)=O)[C@@H]1[C@@H](N(Cc2ccc(-c3cccc(C(F)(F)F)c3)o2)C(=O)c2cccc3ccccc23)c2cc(OCCCO)ccc2N1C(=O)c1ccc2ccccc2n1 (stereo partly specified) | -0.108 |
| C[N+](C)(C)CCCC[C@@H]1NC(=O)[C@H]2C[C@@H](C(=O)NCCCCCNC(=O)CS)[C@@H](c3ccc(O)cc3)N2C1=O | 0.213 |
| C=CCC(OC(C)=O)[C@@H]1[C@@H](N(Cc2cccc3ccccc23)C(=O)c2cccc3ccccc23)c2cc(OCCCO)ccc2N1C(=O)Cc1ccc2ccccc2c1 (stereo partly specified) | -0.177 |
| COc1ccc(C(O)C2C=CC3C(=O)N(C)C(=O)C3N2Nc2ccc([N+](=O)[O-])cc2[N+](=O)[O-])cc1OCc1ccccc1 (stereo unspecified) | -0.0482 |
| COCCOC(=O)N1C(=O)[C@@]2(c3cc(C#CCC(C(=O)OC)C(=O)OC)ccc31)[C@H](C(=O)N1CCc3cc(OC)c(OC)cc3C1)[C@H]1C(=O)O[C@H](c3ccccc3)[C@H](c3ccccc3)N1[C@@H]2c1ccc(O)cc1 | -0.406 |
| C=CCNC(=O)[C@@H]1[C@H]2C(=O)O[C@H](c3ccccc3)[C@H](c3ccccc3)N2[C@H](c2ccc(O)cc2)[C@@]12C(=O)Nc1ccc(C#CC3(O)CCCCCC3)cc12 | -0.0571 |
| COCCOC(=O)N1C(=O)[C@@]2(c3ccccc31)[C@H](C(=O)N1CCCCCCC1)[C@H]1C(=O)O[C@H](c3ccccc3)[C@H](c3ccccc3)N1[C@@H]2c1ccc(O)cc1 | 1.56 |
| N#Cc1ccc(C(O)C2C=CC3C(=O)NC(=O)C3N2Nc2ccccn2)cc1 (stereo unspecified) | -0.272 |
| CC(C)C[C@H]1NC(=O)[C@@]23C(=O)N[C@@H](Cc4ccccc4)C2[C@H](C)[C@@]2(C)O[C@H]2C3/C=C/C/C=C\CNC(=O)[C@@H]2CCCN2C1=O (stereo partly specified) | -0.576 |
| CCCC[C@@H]1C[C@H]1[C@@H](NC(=O)Cc1ccccc1)c1ccc(Cl)cc1 | 1.53 |
| NC(=O)N1C(=O)C2C(C1=O)C1C=C(CCCO)C2C(c2ccc(CN3CCCC3)cc2)N1Cc1cccc(OC(F)(F)F)c1 (stereo unspecified) | -0.202 |
| CCOC(=O)C[C@H]1[C@H](OC(=O)c2ccc(C(=O)c3ccccc3)cc2)[C@@H](NC(=O)c2ccc3ccccc3c2)c2cc(OCCCO)ccc2N1C(=O)c1ccc2ccccc2n1 | -0.191 |
| O=C1NC(=O)C2C1C=CC(C(O)c1ccc(F)cc1)N2Nc1ccccn1 (stereo unspecified) | -0.255 |
| COc1ccc([Si](C)(C)[C@H]2[C@H](CC(=O)N3Cc4ccccc4C[C@H]3CO)O[C@@]3(C(=O)N(Cc4cccc(N5C(=O)c6cccc7cccc5c67)c4)c4ccccc43)[C@@H]2C)cc1 | -0.836 |
| COC(=O)[C@@]1(Cc2ccccc2)[C@@H]2[C@@H](CC(=O)[C@H]2CC(=O)C(=O)N(C)C)CN1C(=O)c1ccccc1 | 0.599 |
| COC(=O)[C@]1(CO)N=C(c2ccc(OCCCO)cc2)O[C@@H]1c1ccccc1CN=[N+]=[N-] | -0.0036 |
| CC(C)CNC(=O)[C@@H]1c2ccccc2C(=O)N(C(C)C)[C@H]1c1ccc(CO)cc1 | 0.0584 |
| Cc1c(NC(=O)/C(C#N)=C/c2ccc(Cl)cc2)c(=O)n(-c2ccccc2)n1C | 0.629 |
| O=C1c2ccccc2[C@](Cc2ccccc2I)(C(=O)O)[C@H](c2ccc(CO)cc2)N1Cc1ccccc1 | 0.83 |
